# Assay results reported in PubChem BioAssay (EPA / NIEHS).
# Results filed as inconclusive are left out. Activity calls are given as the source filed them. How the source made its calls, unless noted: active means hit-call score of the fitted dose curve at least 0.9, where 1 is the maximum; inactive means score below 0.9.
# Assays:
# [1] = CCTE_Shafer_MEA_dev_firing_rate_mean: CCTE's Neural Network Formation Assay for Mean Firing Rate, Shafer Lab (AID 2284031);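 further: curve fitted for loss of firing so AC50 reflects decreased mean firing rate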
# In short: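 Steps: seed rat cortical cells (1.5 x 10^5/well) with laminin on PEI-coated MEA; dose day 0; record DIV 5/7/9/12, full media and compound exchange after DIV 5 and 9 recordings; compute well-mean firing rate AUC.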
# [2] = CCTE_Shafer_MEA_dev_per_burst_spike_percent: CCTE's Neural Network Formation Assay for Percent of Spikes in a Burst, Shafer Lab (AID 2284032);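 further: fitted as a decrease in burst spike percentage below DMSO baseline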
# In short: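 Value is trapezoidal AUC over recordings on days 5, 7, 9 and 12 of the well-mean fraction of spikes falling in single-electrode bursts; rat cortical cultures exposed continuously from plating, treatment renewed DIV 5 and 9, fitted downward against DMSO.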
# [3] = CCTE_Shafer_MEA_dev_active_electrodes_number: CCTE's Neural Network Formation Assay for Number of Active Electrodes, Shafer Lab (AID 2284040; active means hit-call score of the fitted dose curve at least 0.9, where 1 is the maximum;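 further: potency for loss of active electrodes versus DMSO so lower counts are hits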)
# In short: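 Counts electrodes per well firing at least 5 spikes/min, recorded on days 5, 7, 9 and 12 in rat cortical cultures dosed continuously from plating (treatment refreshed DIV 5, 9). Value is the area under the curve over recordings, fitted downward relative to DMSO.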
# [4] = CCTE_Shafer_MEA_dev_bursting_electrodes_number: CCTE's Neural Network Formation Assay for Number of Bursting Electrodes, Shafer Lab (AID 2284043; active means hit-call score of the fitted dose curve at least 0.9, where 1 is the maximum;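 further: potency is for loss of bursting electrodes relative to DMSO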)
# In short: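 Counted: electrodes with burst rate ≥1 per 2 min in each well. Cells: primary rat cortex, 1.5 x 10^5/well, on 16-electrode MEA wells. Exposure: DIV 0–12, compound renewed DIV 5 and 9. Recording days 5, 7, 9, 12; AUC vs DMSO baseline.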
# [5] = CCTE_Shafer_MEA_dev_per_burst_interspike_interval: CCTE's Neural Network Formation Assay for Burst Interspike Interval, Shafer Lab (AID 2284044);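 further: potency for a decrease of within-burst interspike interval below DMSO level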
# In short: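 Developmental network-formation MEA in primary rat cortical cultures with exposure spanning days 0–12. Within-burst ISI is averaged per well and integrated across recording days by area under the curve, with DMSO as negative control baseline.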
# [6] = CCTE_Shafer_MEA_dev_burst_duration_mean: CCTE's Neural Network Formation Assay for Mean Burst Duration, Shafer Lab (AID 2284045);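 further: curve fitted for loss meaning shorter burst duration than DMSO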
# In short: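 Network-formation assay in primary rat cortical neurons; treatment spans twelve days of development. Mean burst duration per well is integrated by trapezoidal AUC and fitted in the loss-of-signal direction against DMSO baseline.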
# [7] = CCTE_Shafer_MEA_dev_interburst_interval_mean: CCTE's Neural Network Formation Assay for Mean Interburst Interval, Shafer Lab (AID 2284046);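 further: well-mean interburst interval of bursting electrodes as AUC over four recording days; curve fitted for decrease in interburst interval relative to DMSO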
# In short: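 Primary rat cortical neurons on PEI-coated 48-well MEA plates (laminin added with cells at plating) (16 electrodes/well), exposed from plating day 0 with renewal at DIV 5 and 9. Mean inter-burst interval averaged over bursting electrodes, AUC across days 5, 7, 9, 12; DMSO baseline.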
# [8] = CCTE_Shafer_MEA_dev_network_spike_number: CCTE's Neural Network Formation Assay for Number of Network Spikes, Shafer Lab (AID 2284048);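 further: synchronized bursts across electrodes counted on days 5 7 9 12 and integrated as AUC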;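 on AC50: fit as a loss of signal meaning fewer network spikes than DMSO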
# In short: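 Extracellular recordings from 16-electrode wells track network formation in rat cortical cultures under continuous treatment from plating. The endpoint is network spike number, expressed as AUC across DIV 5–12 relative to DMSO vehicle.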
# [9] = CCTE_Shafer_MEA_dev_network_spike_peak: CCTE's Neural Network Formation Assay for Mean Number of Electrodes in Network Spike, Shafer Lab (AID 2284049);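 further: fitted for loss of signal meaning fewer electrodes in network spikes than DMSO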
# In short: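 Continuous 12-day exposure of rat cortical cultures, starting at plating, on MEA plates. Endpoint: electrodes participating in network-spike peaks, AUC across DIV 5–12, DMSO as negative control.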
# [10] = CCTE_Shafer_MEA_dev_spike_duration_mean: CCTE's Neural Network Formation Assay for Mean Spike Duration, Shafer Lab (AID 2284051);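 further: mean network spike duration pooled as area under curve over DIV 5 to 12 recordings; potency for a decrease in mean network spike duration versus DMSO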
# In short: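 Spontaneous activity was recorded on days 5, 7, 9 and 12 from rat cortical cultures grown on microelectrode arrays and dosed continuously from day 0, with media and compound renewed after the DIV 5 and 9 recordings. Network-spike duration was collapsed by area under the curve.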
# [11] = CCTE_Shafer_MEA_dev_network_spike_duration_std: CCTE's Neural Network Formation Assay for Standard Deviation of Network Spike Duration, Shafer Lab (AID 2284052);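 further: hits are decreases in network spike duration SD versus DMSO vehicle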
# In short: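 Network spike duration variability was collapsed across recordings on days 5, 7, 9 and 12 by trapezoidal area-under-curve and fitted downward against DMSO. Cultures were rat cortical neurons on PEI-coated MEA plates, dosed continuously from plating, refed with compound DIV 5/9.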
# [12] = CCTE_Shafer_MEA_dev_per_network_spike_spike_number_mean: CCTE's Neural Network Formation Assay for Mean Number of Spikes in a Network Spike, Shafer Lab (AID 2284053)
# In short: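 Mean spike count within each network spike, taken in a 0.05 s window at its peak, was recorded on days 5, 7, 9 and 12 and integrated as trapezoidal area under the curve. Rat cortical cultures on MEA plates received continuous compound from day 0, refreshed at medium changes on DIV 5 and 9.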
# [13] = CCTE_Shafer_MEA_dev_per_network_spike_spike_percent: CCTE's Neural Network Formation Assay for Percent of Spikes in a Network Spike, Shafer Lab (AID 2284054)
# In short: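 Developing networks of rat cortical neurons are dosed at day 0 and recorded extracellularly four times up to day 12. The endpoint is the area under the curve of percent spikes in network spikes, fitted in the negative direction relative to DMSO.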
# [14] = CCTE_Shafer_MEA_dev_LDH: CCTE's Lactate Dehydrogenase Assay for Cytotoxicity in the Neural Network Formation Assay, Shafer Lab (AID 2284068; active means hit-call score of the fitted dose curve at least 0.9, where 1 is the maximum;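 further: exposure for twelve days from plating with re-dosing on DIV 5 and 9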)
# In short: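 Primary rat cortical neurons were cultured on PEI-coated MEA plates and exposed from plating through day 12, with compound renewed at medium changes on DIV 5 and 9. LDH activity was read spectrophotometrically; loss of signal versus DMSO indicates reduced viability.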
# [15] = CCTE_Shafer_MEA_dev_AB: CCTE's Alamar Blue Assay for Cytotoxicity in the Neural Network Formation Assay, Shafer Lab (AID 2284083; active means hit-call score of the fitted dose curve at least 0.9, where 1 is the maximum;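 further: resazurin reduction fluorescence as viability of cultured neurons; twelve days of exposure from plating with re-dosing on DIV 5 and 9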)
# In short: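 Resazurin fluorescence, relative to DMSO, gauges viability after twelve days of exposure that began at plating of rat cortical neurons (1.5 x 10^5 cells/well, 48-well MEA); treatment renewed with full medium exchange on DIV 5 and 9.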
# [16] = CCTE_Shafer_MEA_dev_mutual_information_norm: CCTE's Neural Network Formation Assay for Mutual Information Normalization, Shafer Lab (AID 2284091);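 further: mutual information between electrodes summarised as area under curve across four recording days; potency is for a decrease in mutual information relative to DMSO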
# In short: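 Exposure of primary rat cortical neurons began at plating and ran to DIV 12, with full media and treatment renewal after DIV 5 and 9 recordings. Mutual information AUC (DIV 5–12) was analysed for loss versus DMSO.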
# [17] = CCTE_Shafer_MEA_dev_correlation_coefficient_mean: CCTE's Neural Network Formation Assay for Mean Correlation Coefficient, Shafer Lab (AID 2284093);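 further: well mean pairwise spike train correlation integrated as AUC over recording days 5 to 12; potency fitted for loss of correlation relative to DMSO vehicle wells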
# In short: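 Primary rat cortical neurons on PEI-coated 48-well MEA plates (16 electrodes/well) were exposed from plating day 0 through DIV12, with compound renewed at DIV5 and 9. Pairwise spike correlations were averaged per well; trapezoidal AUC across DIV5, 7, 9, 12.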
# [18] = TOX21_PR_LUC_Followup_Agonist_viability: Viability Assessment in the Tox21 HEK293 Progesterone Receptor (PR) Agonism Luciferase Follow-Up Assay (AID 2283941; active means hit-call score of the fitted dose curve at least 0.9, where 1 is the maximum;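 further: loss of signal means cytotoxicity so actives lower viability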)
# In short: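 Multiplexed viability endpoint of the PR agonist luciferase follow-up: HEK293-PR-A-luc cells treated 16 h at 37C, with viability scored as decrease in CellTiter-Glo ATP signal.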
# THRB (gene 7068) = THRB (gene 7068) (UniProt P10828); assay: TOX21_TRB_BLA_Antagonist_Followup_ratio: Tox21 Thyroid Hormone Receptor beta Antagonism Beta-lactamase (BLA) Follow-Up Assay, Ratio (AID 2283958; active means hit-call score of the fitted dose curve at least 0.9, where 1 is the maximum)
# In short: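 Cells were plated and allowed to attach for 5 h, then dosed with compounds in DMSO at 11 concentrations for 18 h at 37C. Beta-lactamase reporter activity was measured via CCF4-AM FRET as the 460:530 nm ratio.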
# [19] = TOX21_PR_LUC_Followup_Antagonist_viability: Viability Assessment in the Tox21 HEK293 Progesterone Receptor (PR) Antagonism Luciferase Follow-Up Assay (AID 2283940; active means hit-call score of the fitted dose curve at least 0.9, where 1 is the maximum)
# In short: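 HEK293-PR-A-luc, 3,000 cells/well; 5 h at 37C/0% CO2; compound pin transfer; 16 h incubation; CellTiter-Glo ATP luminescence, signal loss = cytotoxicity.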
# Sequence of THRB (gene 7068) (P10828 whole entry, looked up): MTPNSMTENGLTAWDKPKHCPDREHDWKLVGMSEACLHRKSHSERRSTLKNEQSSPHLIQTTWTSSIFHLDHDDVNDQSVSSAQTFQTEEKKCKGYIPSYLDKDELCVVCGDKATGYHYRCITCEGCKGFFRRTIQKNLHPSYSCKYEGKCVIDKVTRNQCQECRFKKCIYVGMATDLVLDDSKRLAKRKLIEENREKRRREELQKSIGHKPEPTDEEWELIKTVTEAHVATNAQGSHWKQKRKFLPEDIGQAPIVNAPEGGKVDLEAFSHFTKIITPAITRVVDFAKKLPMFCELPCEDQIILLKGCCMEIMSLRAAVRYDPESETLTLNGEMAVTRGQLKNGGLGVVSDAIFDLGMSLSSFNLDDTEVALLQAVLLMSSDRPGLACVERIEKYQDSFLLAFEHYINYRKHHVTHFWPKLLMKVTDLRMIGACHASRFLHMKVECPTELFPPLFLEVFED
smiles,measurement,setting,value
CNCCC(Oc1ccc(C(F)(F)F)cc1)c1ccccc1 (stereo not given),AC50,[1],1.87 µM (active)
same,AC50,[2],4.19 µM (active)
same,AC50,[3],2.55 µM (active)
same,AC50,[4],1.79 µM (active)
same,AC50,[5],3.14 µM (active)
same,AC50,[6],2.81 µM (active)
same,AC50,[7],4.18 µM (active)
same,outcome,[8],inactive
same,AC50,[9],2.8 µM (active)
same,AC50,[10],1.88 µM (active)
same,AC50,[11],2.01 µM (active)
same,AC50,[12],1.07 µM (active)
same,AC50,[13],7.65 µM (active)
same,AC50,[14],2.08 µM (active)
same,AC50,[15],5 µM (active)
same,AC50,[16],2.58 µM (active)
same,AC50,[17],4.19 µM (active)
CC(O)(c1ccc(Cl)cc1)c1ccc(Cl)cc1,outcome,[18],inactive
Cc1oc(C)c(C(=O)Nc2ccccc2)c1C,outcome,THRB (gene 7068),inactive
Oc1ccc2c(c1)Cc1ccccc1-2,outcome,[19],inactive
COc1ccc2cc3[n+](cc2c1OC)CCc1cc2c(cc1-3)OCO2,AC50,[1],0.106 µM (active)
same,AC50,[2],0.145 µM (active)
same,AC50,[3],0.161 µM (active)
same,AC50,[4],0.13 µM (active)
same,AC50,[5],0.381 µM (active)
same,AC50,[6],0.291 µM (active)
same,AC50,[7],0.287 µM (active)
same,AC50,[8],0.0798 µM (active)
same,AC50,[9],0.156 µM (active)
same,AC50,[10],0.13 µM (active)
same,AC50,[11],0.0974 µM (active)
same,AC50,[12],0.109 µM (active)
same,AC50,[13],0.117 µM (active)
same,AC50,[14],0.0881 µM (active)
same,AC50,[15],0.45 µM (active)
same,AC50,[16],0.0926 µM (active)
same,AC50,[17],0.106 µM (active)
CC(COc1ccccc1)N(CCCl)Cc1ccccc1 (stereo not given),outcome,[19],inactive
same,outcome,[18],inactive
O=C(CCCCCCC(=O)Nc1ccccc1)NO,outcome,THRB (gene 7068),inactive
